Screening data (PubChem BioAssay)
12-LOX inh: Primary qHTS assay for inhibitors of human arachidonate 12S-lipoxygenase (ALOX12): Round 2; Polyunsaturated fatty acid lipoxygenase ALOX12 (Homo sapiens), P18054; purified 12hLO, xylenol orange hydroperoxide absorbance; Potency, µM (doses to about 108 µM), usual class: inhibitors; 580,000 compounds, 1.1% hits
Target sequence (P18054 whole entry, looked up): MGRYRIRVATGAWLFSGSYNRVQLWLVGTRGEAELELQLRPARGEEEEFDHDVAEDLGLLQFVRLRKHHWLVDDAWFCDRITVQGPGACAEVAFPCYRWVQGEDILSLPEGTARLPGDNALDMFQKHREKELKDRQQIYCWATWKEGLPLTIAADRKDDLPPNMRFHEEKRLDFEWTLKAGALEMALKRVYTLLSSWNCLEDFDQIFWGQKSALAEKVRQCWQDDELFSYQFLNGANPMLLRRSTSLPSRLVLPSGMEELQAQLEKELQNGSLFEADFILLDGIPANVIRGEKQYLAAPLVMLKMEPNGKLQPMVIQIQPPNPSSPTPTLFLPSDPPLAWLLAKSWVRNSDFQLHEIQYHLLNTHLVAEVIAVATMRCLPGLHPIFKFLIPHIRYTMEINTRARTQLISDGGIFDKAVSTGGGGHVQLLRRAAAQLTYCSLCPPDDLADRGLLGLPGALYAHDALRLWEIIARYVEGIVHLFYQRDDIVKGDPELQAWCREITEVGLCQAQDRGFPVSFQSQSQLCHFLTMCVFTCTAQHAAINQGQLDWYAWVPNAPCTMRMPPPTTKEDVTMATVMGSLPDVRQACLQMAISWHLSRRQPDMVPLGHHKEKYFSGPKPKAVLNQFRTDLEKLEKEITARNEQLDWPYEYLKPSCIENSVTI
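Hydroperoxide product was detected by ferrous iron/xylenol orange as the 573 to 405 nm absorbance ratio. Arachidonic acid at 40 uM (final) was turned over for 30 min at room temperature by 150 nM human 12hLO, pH 7.0 Hepes buffer, after 15 min compound preincubation.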
HT1080-NT tox: qHTS for induction of synthetic lethality in tumor cells producing 2HG: qHTS for the HT-1080-NT fibrosarcoma cell line; HT-1080-NT fibrosarcoma viability, CellTiter-Glo ATP luminescence, 48 h; Potency, µM (titrated, usually from 46.1 µM), usual class: cytotoxic; 360,000 compounds, 1.6% hits; AID 686970, 2013;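 also: NT is the 2HG producing partner of a matched IDH1 knockdown line; nearly all actives have a fitted effect of over 55% in size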
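Read-out is CellTiter-Glo luminescence after 10 minutes at room temperature, following 48 hours' compound treatment of HT-1080-NT cells (750 cells/well, RPMI, 5% FBS, 37 degrees C).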
IL-1B inflam inh: qHTS for Inhibitors of Inflammasome Signaling: IL-1-beta AlphaLISA Primary Screen; THP-1 LPS/ATP IL-1B secretion, AlphaLISA, 16 h; stronger effect = lower value; activity change, % at 57.5 µM; 360,000 compounds, 4.7% hits; in the data active = activity change below about -50%; inconclusive = mostly about -30% to -49%
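Secreted IL-1B measured by AlphaLISA bead assay after 16 h compound exposure of THP-1 cells; compounds (final up to 57.5 uM) added 1 h before LPS (250 ng/mL) and ATP (1.25 mM) stimulation; lower signal means less secretion.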
HT1080 IDH1KD tx: qHTS for induction of synthetic lethality in tumor cells producing 2HG: qHTS for the HT-1080-IDH1KD cell line; HT-1080 IDH1 knockdown viability, ATP luminescence, 48 h; Potency, µM (series often up to 46.1 µM), usual class: cytotoxic; 360,000 compounds, 2% hits; AID 686971, 2013
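Assay cells: HT-1080 with IDH1 knockdown, 750 per well, RPMI/5% FBS. Exposure: 48 h at 37 °C following 2 h pre-incubation. Read: CellTiter-Glo luminescence; fitted concentration-response, curve class assigned.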
TDP1 cell noCPT: qHTS for Inhibitors of human tyrosyl-DNA phosphodiesterase 1 (TDP1): qHTS in cells in absence of CPT. 420,000 compounds, 15% hits. Potency, µM (highest dose often 46.2 µM), usual class: inhibitors. DT40 Tdp1-/- hTDP1 cells, no CPT, ATP luminescence, 48 h; also: nearly all actives have a fitted effect of over 55% in size
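Compound effects on proliferation are scored in DT40 Tdp1-/-;hTDP1 cells in the absence of CPT. ATP levels (CellTiter-Glo luminescence) are recorded after a ≥48 hr, 37 °C incubation.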
DT40 TDP1 CPT: qHTS for Inhibitors of human tyrosyl-DNA phosphodiesterase 1 (TDP1): qHTS in cells in presence of CPT; chicken DT40 Tdp1-/-;hTDP1 cells + 20 nM CPT, ATP luminescence, 48 h; Potency, µM (titrated, usually from 46.2 µM), actives largely listed as inhibitors; 420,000 compounds, 12% hits; AID 686979, 2013; also: nearly all actives have a fitted effect of over 55% in size
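Chicken DT40 Tdp1-/- cells complemented with human TDP1, 400 cells/well, exposed to compounds plus 20 nM camptothecin for at least 48 h at 37 C; viability read as ATP content by CellTiter-Glo luminescence.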
Numbers stand for hits; . = inactive; ? = inconclusive; / = no result given; [ ] = another dose, or the depositor's remark. Shown is part of a subset that was picked to be rich in hits. Unless noted, calls follow the shape of the dose curve; as a rule, active = well fitted curve in the direction sought with a large enough effect; inconclusive = small, poorly fitted or top-dose-only effect, or another doubt; inactive = no such curve, though single readings can be large; an effect the other way counts as inactive or inconclusive.

SMILES	12-LOX inh	HT1080-NT tox	IL-1B inflam inh	HT1080 IDH1KD tx	TDP1 cell noCPT	DT40 TDP1 CPT
Cc1cc(C)c2oc(=O)cc(-c3oc4ccccc4c3N)c2c1	.	/	/	/	/	/
O=C(Nc1ccc(Cl)c(S(=O)(=O)N2CCCCC2)c1)c1cnccn1	?	.	.	.	.	.
Clc1cc(Cn2nnc(-c3ccccc3)n2)cc2c1OCCCO2	.	/	/	/	/	/
COc1ccc(-c2noc(C3CCCN(C(=O)CCc4ccccc4)C3)n2)cc1 (stereo unspecified)	.	.	.	.	?	18µM
COc1ccc(/C=C2\Oc3ccccc3C2=O)cc1	?	.	.	.	18µM	?
COc1cc2c(cc1OC)C(C)N(C(=O)c1cc3c(s1)-c1ccccc1OC3)CC2 (stereo unspecified)	.	?	.	?	20.6µM	?
CCCCc1ccc(NC(=S)Nc2ccc(Nc3ccc(OC)cc3)cc2)cc1	35.5µM	.	.	?	20.6µM	18.4µM
C=CCNC(=O)N[C@H]1[C@H](O)[C@@H](N2CCCC2)[C@@H]2OC[C@H]1O2	.	/	/	/	/	/
CC(=O)c1c(N2CCN(C)CC2)[nH]c(-c2ccccc2)nc1=S	?	.	?	?	16.4µM	?
O=C(CCc1nc(-c2ccccc2F)no1)Nc1cccc(C(F)(F)F)c1	.	/	/	/	15µM	18µM
O=C(CSc1nc2ccccc2o1)Nc1ccc(F)cc1	.	/	/	/	/	/
Cc1ccc(-n2nc3c(=O)n(CCCC(=O)NCc4cccc(Cl)c4)nc(C)c3c2C)cc1	.	.	.	?	?	23µM
O=S(=O)(Cc1ccccc1)C(CCCc1ccccc1)S(=O)(=O)Cc1ccccc1	.	.	.	.	21µM	23µM
O=C(/C=C/c1ccc(OCCCF)cc1)N1CCN(Cc2ccccc2)CC1	.	.	-53	.	?	.
Cc1ccc(C(=O)Nc2cccc(C(=O)OCc3cc(=O)n4c5c(sc4n3)CCCC5)c2)cc1	.	/	/	/	18µM	?
CC(=O)c1c(C)oc2ccc(NS(=O)(=O)c3ccc(C(C)C)cc3)cc12	.	/	/	/	5.8µM	5.8µM
Cc1nc2ccccc2nc1CN1C(=O)C(=O)N(C2CCCC2)C1=O	.	/	/	/	/	/
Cc1ccc(C)c(S(=O)(=O)NCCc2csc(-c3ccc(Cl)cc3)n2)c1	?	/	/	/	16µM	29µM
O=C(Nc1nc(-c2ccccn2)cs1)c1ccco1	?	?	.	.	1.6µM	5.2µM
CCN(C(=O)CSc1nnc(-c2cc(OC)c(OC)c(OC)c2)o1)c1ccccc1	.	/	/	/	5.8µM	15µM
Cc1ccc(-c2nc(CN3CCCC3c3cc(C)no3)co2)cc1 (stereo unspecified)	.	/	/	/	/	/
CCn1c(C(=O)NCCc2ccco2)cc2cc(S(=O)(=O)N(C)C)ccc21	.	/	/	/	/	/
CCCN1CCN(C(=O)c2cc(COc3ccc(F)cc3F)on2)CC1	.	.	.	.	?	?
COCCOc1ccc2c(n1)CCN(C(=O)Cc1ccc(F)cc1)C2	.	/	/	/	/	/
CCCc1cc(CN2CCOCC2)c(O)c(CN2CCOCC2)c1O	35.5µM	.	?	?	18.4µM	14.6µM
SMILES	12-LOX inh	HT1080-NT tox	IL-1B inflam inh	HT1080 IDH1KD tx	TDP1 cell noCPT	DT40 TDP1 CPT
COc1cc2c(cc1NC(=O)CC1SC(N3CCCC3)=NC1=O)oc1ccccc12 (stereo unspecified)	.	?	.	?	21µM	?
CC(=O)c1cn(-c2ccc(Cl)cc2)c(=O)n(Cc2ccc(F)cc2)c1=O	.	.	.	.	9.2µM	?
CC(C)NC(=O)C1CCN(C(=O)C(C)(C)C)CC1	.	/	/	/	/	/
Cc1noc(C)c1S(=O)(=O)N1CCC(C(=O)NC2CCN(Cc3ccccc3)CC2)CC1	.	.	.	?	11µM	?
COc1ccc(Br)cc1CC1C(=O)Nc2ccccc21 (stereo unspecified)	?	/	/	/	7.3µM	8.2µM
COC(=O)c1ccc(NCc2c(O)ccc(O)c2Br)cc1Cl	0.89µM	.	-119	.	4.6µM	2.6µM
CCCOC(=O)c1[nH]c2c(c1C)C(=O)CC(c1ccc(OC)c(OC)c1)C2 (stereo unspecified)	.	.	.	.	.	?
COc1ccc(-c2noc(-c3cc(C4CC4)[nH]n3)n2)cc1OC	.	/	/	/	/	/
CCC(c1cccs1)N1C(=O)[C@H]2CN(S(=O)(=O)c3cc(C)ccc3C)C[C@H]2C1=O (stereo partly specified)	.	/	/	/	/	/
Cc1nc(N2CCC(NC(=O)COc3ccccc3)CC2)cc(C(F)(F)F)n1	.	/	/	/	/	/
O=C1N[C@H](CC(=O)N2CCOC(c3ccccc3)C2)C(=O)Nc2ccccc21 (stereo partly specified)	.	/	/	/	/	/
O=C(COC(=O)CCNS(=O)(=O)c1ccc(F)c(Cl)c1)Nc1c(Cl)cccc1Cl	.	/	/	/	/	/
CS(=O)(=O)N1N=C(c2ccc(Br)cc2)CC1c1ccc2c(c1)OCO2 (stereo unspecified)	/	.	.	.	?	?
Cc1[nH]c(=O)[nH]c(=O)c1/C=N/NC(=O)CCNC(=O)OC(C)(C)C	.	.	-60	.	.	.
Cc1n[nH]c(C)c1CCC(=O)NCC1CCN(c2cc(-c3ccccc3)[nH]n2)CC1	.	/	/	/	/	/
CC(C)N1C(=O)/C(=C\c2nc3ccccc3c(=O)[nH]2)c2ccccc21	?	?	-100	?	29µM	?
COc1ccc(OC)c(/C=N/NC(=O)c2[nH]ncc2Br)c1	.	.	.	.	.	.
COc1ccc(NC(=O)c2cc3ccccc3o2)cc1OC	.	?	.	.	.	.
O=C(NC[C@H]1O[C@@H](CO)[C@@H](O)[C@H]1N1CCN(c2ccccn2)CC1)Nc1ccc(F)cc1F	10µM	/	/	/	/	/
COc1cc(C(O)c2nc(-c3ccccc3OC)cs2)ccc1F (stereo unspecified)	?	?	.	.	?	?
